The values that follow come from PMC4552634, “A New Set of Chemical Starting Points with Plasmodium falciparum Transmission-Blocking Potential for Antimalarial Drug Discovery” (PLoS ONE, 2015).

The campaign covered roughly 13,000 compounds. About 3,200 (25%) showed an effect of 50% or more. The list shows a part of the results.

As a reminder, the % Inhibition is the drop in the measured response relative to a control, in per cent.

The assay has as its system P. falciparum stage V gametocytes. Further details: BacTiter-Glo ATP luminescence viability of purified stage V gametocytes in 384-well plates, per cent inhibition versus DMSO. Particulars: 48 h, 5 µM; inhibitor.
On to `CSc1ccc(NC(=O)Nc2cc(C)nc3ccccc23)cc1Br` [TCMDC-139874], for which the “% Inhibition” value is given as -51.95%.

Turning to `C/C=C1\CN2CC[C@H]1C[C@@H]2[C@@H](O)c1ccnc2ccc(O)cc12` [TCMDC-138273], the “% Inhibition” value was 7.487%. As to `C=CCNS(=O)(=O)c1ccc(NC(=O)C(C)Oc2ccc([N+](=O)[O-])cc2)cc1` (stereo not drawn) [TCMDC-125123], the “% Inhibition” value is 69.95%.

Take `CCCc1cc(OC)c(CC2c3cc(O)c(Cl)cc3C(c3ccccc3)CN2C)cc1OC` (centres unmarked) [TCMDC-137432]: the “% Inhibition” value stood at 12.27%. Consider `O=C(CCc1c[nH]cn1)Nc1cccc(-c2ccc(-c3nc4cc(F)ccc4[nH]3)s2)c1` [TCMDC-132160], for which the “% Inhibition” value worked out at 19.34%. `CCCc1cnc2nc(N)nc(N)c2c1C` [TCMDC-138066]: the “% Inhibition” value came out at 12.33%. Consider `COc1cc(C2Nc3ccc4ccccc4c3C3=C2C(=O)CC(C)(C)C3)ccc1Oc1ccc([N+](=O)[O-])cc1C#N` (stereo not drawn) [TCMDC-125717], for which the “% Inhibition” value is reported as 30.01%.

Turning to `COc1ccc(C2CC(=O)C3=C(C2)NC(C)=C(C(=O)OC(C)C)C3c2c(F)cccc2Cl)cc1OC` (centres unmarked) [TCMDC-124040], the “% Inhibition” value was 34.34%.

As to `Cc1cc(NC2CCN(CC3CCCCC3)C2)nc(Nc2ccc(Br)cc2)n1` (stereo not drawn) [TCMDC-137022], the “% Inhibition” value is 32.36%. Then `O=C(Cn1c(CCc2cccc(F)c2F)cc(=O)c2cccnc21)N(CCN1CCCC1)Cc1ccc(-c2ccc(C(F)(F)F)cc2)cc1` [TCMDC-141463], with 53.17%. Turning to `Cc1ccc(-c2cc(C(=O)Nc3ccc(S(=O)(=O)N4CC(C)OC(C)C4)cc3)[nH]n2)c(O)c1` (stereo not drawn) [TCMDC-125180], the “% Inhibition” value is -20.62%. Turning to `CCn1cc(C=C2Oc3c(ccc(O)c3CN3CCCCC3)C2=O)c2cc(OC)ccc21` [TCMDC-124887], the “% Inhibition” value is on record as 12.33%.

For `COCCN(CCOC)c1ncc(-c2ccsc2)c(-c2nc(C)c(C)s2)n1` [TCMDC-125355], the “% Inhibition” value is on record as 81.41%. Turning to `Cc1cc(NC(=O)c2coc3cc(F)c(N4CC(C)N(C)C(C)C4)cc23)ccc1-n1ccnc1` (stereo not drawn) [TCMDC-141394], the “% Inhibition” value was found to be 18.23%. As to `Cc1ccc(Nc2nc(N/N=C/c3cc4c(cc3Br)OCO4)nc(Nc3ccc([N+](=O)[O-])cc3)n2)cc1C` [TCMDC-124185], the “% Inhibition” value is reported as 19.94%. For `CN1CCCC(CN2CCN(Cc3ccc(-c4cccc(-c5nc6ccccc6[nH]5)c4)cc3)CC2)C1` (stereo not drawn) [TCMDC-133916], the “% Inhibition” value was 44.74%. To `O=C(NC1CCN(CCCc2ccccc2)CC1)c1ccc(-c2cccc(C(F)(F)F)c2)s1` [TCMDC-134323] belongs -38.84%.

In the case of `COCCNCc1nc(-c2ccc3c(Nc4ccc(F)c(O)c4)ccnc3c2)cs1` [TCMDC-138411], the “% Inhibition” value is 27.64%. For `c1cc(CN2CCN(CCN3CCOCC3)CC2)cc(-c2csc(-c3nc4ccccc4[nH]3)c2)c1` [TCMDC-133921], the “% Inhibition” value turned out to be 11.49%. For `COc1cccc(C2CCN(CCN3CCC(NC(=O)c4ccc(-c5ccc(C(F)(F)F)cc5)cc4)CC3)CC2)c1` [TCMDC-138819], the “% Inhibition” value came to 18.98%.
